Shown are actives, neighbours in structure and some others; about 8% of the full set was active somewhere.
SW480 rereplic – A quantitative high throughput screen for small molecules that induce DNA re-replication in SW480 colon adenocarcinoma cells; Potency, µM (top dose mostly 46.1 µM), for the others: at the highest dose re-replication activation, most hits filed as activators; SW480 DNA re-replication, Hoechst DNA content imaging, 48 h; 340,000 compounds, 1.8% hits; note: % of control where 0% means no effect; nearly all actives have a fitted effect of over 55% in size
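Image-based DNA-content assay: after two days of treatment, nuclei were labelled with the DNA dye Hoechst and imaged, and hits were compounds raising the count of nuclei showing high fluorescence intensity.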
KB-V1 MDR tox – qHTS assay for MDR1-selective chemotherapeutics: Primary screen using the drug-selected MDR subline cells KB-V1. KB-V1 MDR cells viability, CellTiter-Glo, 72 h. Potency, µM (series often up to 46.1 µM), most hits filed as cytotoxic. 400,000 compounds, 3.4% hits. AID 1347076, 2019; note: % is set by controls: 0 for no effect and ±100 for the full control effect; nearly all actives have a fitted effect of over 60% in size
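Following 72 h at 37 degrees C with compound, KB-V1 cell viability was read by CellTiter-Glo luminescence, medium being phenol-red-free DMEM plus 10% FBS; concentration-response parameters came from normalized, curve-fitted qHTS data.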
HT1080-NT tox – qHTS for induction of synthetic lethality in tumor cells producing 2HG: qHTS for the HT-1080-NT fibrosarcoma cell line; HT-1080-NT fibrosarcoma viability, CellTiter-Glo ATP luminescence, 48 h; Potency, µM (top dose mostly 46.1 µM), for the others: at the highest dose activity, negative = less viability, hits mostly cytotoxic; 360,000 compounds, 1.6% hits;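 note: NT is the 2HG producing partner of a matched IDH1 knockdown line; 0% = DMSO-treated cells and -100% = media-only wells without cells; nearly all actives have a fitted effect of over 55% in size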
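Viability of the 2HG-overproducing fibrosarcoma line after 48 hours of compound exposure at 37 degrees C was determined by luminescence with CellTiter-Glo, and concentration-effect curves were then fitted and categorized.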
KB-3-1 cytotox – qHTS assay for MDR1-selective chemotherapeutics: Primary screen using the parental adenocarcinoma cell KB-3-1 | Potency, µM (doses to about 46.1 µM), actives largely listed as cytotoxic | 400,000 compounds, 1.4% hits | KB-3-1 viability, CellTiter-Glo ATP luminescence, 72 h; note: % is set by controls: 0 for no effect and ±100 for the full control effect; nearly all actives have a fitted effect of over 60% in size
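Cells are dispensed, compounds pinned in, plates held at 37 °C for 72 h, then CellTiter-Glo is added and luminescence read after 10 minutes. Cell line: parental KB-3-1 in phenol-red-free DMEM, 10% FBS.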
MCF10A rereplic – A quantitative high throughput screen for small molecules that induce DNA re-replication in MCF 10a normal breast cells; 350,000 compounds, 2.9% hits; Potency, µM (titrated, usually from 46.1 µM), for the others: top-dose activity, positive = re-replication, hits mostly activators; AID 624296, 2012; MCF 10A DNA re-replication, Hoechst nuclear intensity, 48 h; note: % of control where 0% means no effect; nearly all actives have a fitted effect of over 50% in size
HT1080 IDH1KD tx – qHTS for induction of synthetic lethality in tumor cells producing 2HG: qHTS for the HT-1080-IDH1KD cell line; HT-1080 IDH1 knockdown viability, ATP luminescence, 48 h; Potency, µM (titrated, usually from 46.1 µM), inactives show top-dose activity, negative = toxicity, hits mostly cytotoxic; 360,000 compounds, 2% hits;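 note: 0% = DMSO wells and -100% = cell-free medium wells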
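HT-1080-IDH1KD cells (IDH1 knocked down), 750/well in RPMI with 5% FBS, treated with compound 48 h at 37 degrees C. Viability by CellTiter-Glo luminescence, normalised to DMSO and no-cell wells; concentration-response curves classed.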
An asterisk follows results filed as active; i = inactive; ? = inconclusive; nt = no result shown; [ ] = dose if it differs, or a comment. Calls come from the whole dose curve; as a rule, active = well fitted curve in the direction sought with a large enough effect; inconclusive = small, poorly fitted or top-dose-only effect, or another doubt; inactive = no such curve, though single readings can be large; an effect the other way counts as inactive or inconclusive. Potency is the fitted concentration of half-maximal effect.

SMILES	SW480 rereplic	KB-V1 MDR tox	HT1080-NT tox	KB-3-1 cytotox	MCF10A rereplic	HT1080 IDH1KD tx
COC(=O)/C(=C(/F)Sc1cc(C)c(O)c(C)c1)C(F)(F)F	?	i	4%[9.24 µM]	?	26µM*	?
Cc1nnc(SCc2ccc(Cl)cc2)nc1/C=C/N(C)C	-5%	i	7%	i	18µM*	1%
CC(C)Oc1ccc(-c2nc(-c3cccnc3)no2)cc1	nt	i	nt	i	nt	nt
COc1ccccc1NC(=O)C(=O)N1N=C(C(C)C)CC1(O)C(F)(F)F (stereo not drawn)	2%	i	?	i	8.2µM*	?
O=C1c2ccccc2NC2(CCCCC2)N1N=C1CCCCC1	-2%	i	12%	i	7%	23%
CCOc1cccc(C2c3[nH]c4ccccc4c3CCN2C(=O)Cc2cccc(OCC)c2OCC)c1 (stereo not drawn)	nt	i	nt	i	nt	nt
Cc1cc(C)c2nc(N(Cc3cccnc3)C(=O)c3cccs3)sc2c1	nt	?	nt	i	nt	nt
NNC(=O)c1ccc(C(=O)N(c2ccccc2)c2ccccc2)cc1	nt	i	nt	i	nt	nt
CC(=O)N(Cc1ccc(Br)cc1)c1cccc(C)c1C	?	i	?	i	?	?
Cc1cc2nccc(C)c2cc1C	nt	i	nt	i	nt	nt
O=C(CSc1ccsc1[N+](=O)[O-])NCc1ccccc1	-5%	?	4%	5.8µM*	-3%	-7%
CC(OC(=O)c1ccc(Cl)nc1)C(=O)Nc1ccc(S(=O)(=O)N2CCCC2)cc1 (stereo not drawn)	-6%	?	-2%	i	4%	3%
CCOc1ccccc1C(=O)N(CN1CCCC1=O)c1cccc(Cl)c1	7%	12µM*	-1%	i	1%	-1%
CCOC(=O)N1CCN(C(=O)c2ccc3c(=O)n(-c4ccccc4F)c(=S)[nH]c3c2)CC1	-7%	i	-1%	i	1%	-5%
COc1ccc(NC(=O)c2cc3c(s2)CCC(C)C3)cc1S(=O)(=O)N1CCOCC1 (stereo not drawn)	nt	3.7µM*	-14%	i	?	-26%
Cc1ccc(C(=O)c2oc3ccccc3c2NC(=O)COc2ccccc2C)cc1	nt	i	nt	i	nt	nt
COc1ccc2c(c1)c1c(c(=O)n(Cc3ccccc3)c(=O)n1CC(=O)NCc1ccccc1Cl)n2C	nt	i	nt	i	nt	nt
Cc1cc(OC(C)C)nc(NCc2ccccc2)n1	?	i	?	12µM*	?	?
Cc1ccc(-c2nc3n(n2)C(c2ccccc2Cl)C=C(c2ccc(Cl)cc2)N3)cc1 (stereo not drawn)	nt	i	nt	i	nt	nt
Nc1nc(Cl)nc2c1ncn2[C@@H]1O[C@H](CO)[C@@H](O)[C@H]1O	16%	16µM*	18µM*	?	?	?
Cc1ccc(CN2CCOCCS2(=O)=O)cc1	nt	i	nt	i	nt	nt
O=[N+]([O-])c1ccc(NS(=O)(=O)c2ccc(Cl)c(Cl)c2)cc1	nt	?	16µM*	?	nt	18µM*
CCC(C)c1ccc(NC(=O)c2cccnc2)cc1 (stereo not drawn)	?	21µM*	-6%	i	24%	?
O=C(c1ccc2nc(-c3ccco3)c(-c3ccco3)nc2c1)N1CCN(c2ccccc2)CC1	?	23µM*	-10%	i	16µM*	?
Cc1ccc(-n2nc(C(=O)Nc3ccc(F)cc3Cl)c(=O)n(C)c2=O)cc1	nt	i	nt	i	nt	nt
SMILES	SW480 rereplic	KB-V1 MDR tox	HT1080-NT tox	KB-3-1 cytotox	MCF10A rereplic	HT1080 IDH1KD tx
O=c1c2cn[nH]c2nc(SCc2ccc3c(c2)OCCO3)n1-c1ccccc1	?	?	?	?	25%	21µM*
COc1cc(C(=O)Nc2cc(C)c(O)c(-c3nc4cc(Cl)ccc4o3)c2)cc(OC)c1OC	nt	i	nt	7.3µM*	nt	nt
CCN(c1ccc(OC)cc1)S(=O)(=O)c1cc(-c2cc(C)no2)ccc1C(C)C	1%	?	-7%	?	10µM*	-14%
OCCNCc1cc(Br)ccc1OCc1ccccc1	-6%	15µM*	0%	i	21%	-1%
Cc1ccc(-c2nn3c(=O)cc(CN4CCN(C(=O)/C=C/c5ccccc5)CC4)nc3s2)cc1	nt	i	nt	i	nt	nt
O=C(/C=C/c1ccco1)N1CCN(c2ccccc2)CC1	0%	i	7%	i	2%	-5%
COc1ccccc1-c1nn(CCC(=O)Nc2ccc(C)cc2)c2nc(C)cc(C)c12	nt	?	nt	i	nt	nt
O=C1/C(=N\S(=O)(=O)c2cccs2)C([n+]2ccccc2)=C([O-])c2ccccc21	12µM*	i	?	6.5µM*	17%	0%
CNC(=S)N=Nc1c(O)[nH]c2ccccc12	11%	?	1%	i	11%	-1%
Cc1cc(=O)oc2cc(OCC(=O)Nc3c(C(C)C)cccc3C(C)C)ccc12	nt	i	nt	i	nt	nt
O=C(O)CC1(CC(=O)NCc2ccc(Cl)cc2)CCCCC1	2%	i	7%	i	21µM*	0%
CCOc1ccc(-n2c(C)cc(C(=O)CCl)c2C)cc1	9.2µM*	?	7.3µM*	4.6µM*	12µM*	8.2µM*
CCOP(=O)(OCC)C(NC(=O)Nc1cccc(Cl)c1)c1ccccc1 (stereo not drawn)	8%	i	-20%	i	?	-8%
Cc1cc(NS(=O)(=O)c2cn(C)c(C)n2)ccc1Br	nt	i	nt	?	nt	nt
COC(=O)c1scc(C#N)c1N/N=C(\C#N)S(=O)(=O)c1ccc(Cl)cc1	-10%	8.2µM*	?	?	13µM*	?
CCOc1ccc(S(=O)(=O)Nc2cc(C)ccn2)c2ccccc12	13%	18µM*	2%	?	24%	-6%
